Results taken from PubChem BioAssay (NCI).
About 79,000 compounds went through this panel and 15% of them were active in at least one assay; those are over-represented in the sample as a whole. Rule as the data show it: active = growth inhibition above about 70%; inactive = the rest.

How the values were obtained:
[1] = NCI Yeast Anticancer Drug Screen. Data for the rad50 strain (AID 155);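 also: 0% = growth of vehicle-only cultures of the same strain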; settings: S. cerevisiae rad50 strain growth inhibition; at 50.0 µM; stronger effect = higher value
In short: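 Yeast carrying a defined DNA repair defect were exposed to test compounds, and growth was compared with vehicle-treated controls to give percent inhibition.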

[2] = NCI Yeast Anticancer Drug Screen. Data for the mec2-1 strain (AID 157); settings: S. cerevisiae mec2-1 strain, at 50.0 µM, stronger effect = higher value
In short: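 Compounds were applied to mec2-1 yeast cells. Their growth was then compared with that of vehicle-treated cultures to give growth inhibition.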

[3] = NCI Yeast Anticancer Drug Screen. Data for the sgs1 mgt1 strain (AID 161);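 also: 0% = growth of cultures given vehicle only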; settings: S. cerevisiae sgs1 mgt1 strain, at 50.0 µM, stronger effect = higher value
In short: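 Yeast cells carrying a defined DNA-repair defect were exposed to test compounds. Growth inhibition was measured relative to vehicle-treated controls.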

[4] = NCI Yeast Anticancer Drug Screen. Data for the cln2 rad14 strain (AID 165);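 also: 0% = growth equal to vehicle treated cultures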; settings: S. cerevisiae cln2 rad14 strain, at 50.0 µM, stronger effect = higher value
In short: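 Strain: cln2 rad14 yeast, altered in cell cycle control and DNA damage repair. Read-out: growth inhibition vs vehicle.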

[5] = NCI Yeast Anticancer Drug Screen. Data for the bub3 strain (AID 167); settings: S. cerevisiae bub3 mutant strain, at 50.0 µM, stronger effect = higher value
In short: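 Compounds were applied to a genetically altered yeast strain carrying a cell-cycle control defect. Growth inhibition was scored against vehicle-treated controls.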

[6] = NCI Yeast Anticancer Drug Screen. Data for the mlh1 rad18 strain (AID 175); settings: S. cerevisiae mlh1 rad18 strain growth inhibition; at 50.0 µM; stronger effect = higher value
In short: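 A repair-deficient yeast strain is exposed to test compound, and growth is scored relative to vehicle-treated controls.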

Measured: growth inhibition

Cc1nc(Nc2ccccc2)c(C#N)c(=O)[nH]1
inactive: [1] -19.6% | [2] -16.4% | [3] -15.6% | [4] -10.1% | [5] -2.95% | [6] -7.05%

COc1cc([N+](=O)[O-])c2ncccc2c1OC
inactive: [1] 5.55% | [2] -11.1% | [3] -22.1% | [4] -20.2% | [5] 0.45% | [6] 68.2%

CC(C)=NOC(=O)Nc1ccccc1
inactive: [1] 44.4% | [2] -19.8% | [3] 14.9% | [4] -15.4% | [5] 1.7% | [6] 33.9%

CCOC(=O)NC(Nc1ccc(OC(F)(F)F)cc1)(C(F)(F)F)C(F)(F)F
inactive: [1] -8.7% | [2] -8.2% | [3] -39.1% | [4] -1.25% | [5] -19.9% | [6] -0.3%

Nc1nc(N)nc(-c2ccccc2-c2nc(N)nc(N)n2)n1
inactive: [1] -5.65% | [2] -2.85% | [3] 3.45% | [4] -18% | [5] 14.2% | [6] 6.65%

C(#CCOc1ccc2c(c1)OCO2)COc1ccc2c(c1)OCO2
inactive: [1] 29% | [2] 0.8% | [3] -18.8% | [4] -9.05% | [5] -8.8% | [6] 8.3%

O=[N+]([O-])c1cccc(C(O)(C(F)(F)F)C(F)(F)F)c1
inactive: [1] -19.1% | [2] 6.2% | [3] 1.7% | [4] 24.1% | [5] 42.7% | [6] 14%

COc1cc(C2c3c(oc4ccccc4c3=O)Oc3oc4ccccc4c(=O)c32)cc(OC)c1O
inactive: [1] -17.4% | [2] 4.65% | [3] 5.25% | [4] 31.9% | [5] -0.3% | [6] -13.1%

O=C(N=Nc1c(O)[nH]c2ccc(Br)cc12)c1ccncc1
inactive: [1] -1.75% | [2] 2.8% | [3] 9.6% | [4] 3.2% | [5] 8.25% | [6] -10.1%

NC1(C(=O)O)CCCc2ccccc21 (stereo not given)
inactive: [1] 13.3% | [2] 8.15% | [3] -1.1% | [4] -1.7% | [5] -12.6% | [6] 8.95%

CC(C)(C)c1cc(C(=O)O)c2c(c1)C(=O)OC2(c1ccccc1)c1ccccc1C(=O)O (stereo not given)
inactive: [1] 29.1% | [2] 7.6% | [3] 5.6% | [4] 9.95% | [5] 8.75% | [6] 31.2%

C=CCC1C(=O)NN=C1C (stereo not given)
inactive: [1] 5.05% | [2] -12.1% | [3] -10.7% | [4] -22.5% | [5] -5.5% | [6] 2.45%

COC(=O)CCCC(=O)NC1=C(NCc2ccccc2)C(=O)c2ccccc2C1=O
inactive: [1] 10.1% | [2] 12.3% | [3] 33.6% | [4] 13.8% | [5] 32.1% | [6] -0.35%

CN(C)c1ccc(/C=C2\CCOC2=O)cc1
inactive: [1] 38.1% | [2] 11.8% | [3] 14.3% | [4] 4.6% | [5] 2.95% | [6] 8.6%

O=[N+]([O-])Cc1ccc(Cl)cc1
inactive: [1] 4.6% | [2] 18.4% | [3] 13.1% | [4] -33% | [5] -19.7% | [6] 15.6%

CC(C)=C1CC(C)(C)N=C1CCN1CCOCC1
inactive: [1] -12.3% | [2] -20.6% | [3] -12.5% | [4] -6% | [5] -11.3% | [6] -24.6%

NC1Nc2ccccc2NC1=O (stereo not given)
inactive: [1] 4.85% | [2] 10.2% | [3] 3.4% | [4] -3.15% | [5] 6.4% | [6] 0.05%

Cc1cccc(Cl)c1NC(=O)c1cccc([N+](=O)[O-])c1
inactive: [1] 0.15% | [2] 40.6% | [3] 22.9% | [4] -7.95% | [5] 32.4% | [6] 46.4%

CCCCS(=O)(=O)c1ccc(Cl)cc1
inactive: [1] -2.65% | [2] -13.9% | [3] -4.45% | [4] -16% | [5] -3.9% | [6] 21.9%

CN(C)S(=O)(=O)C(CO)c1ccccc1 (stereo not given)
inactive: [1] 5.75% | [2] 12.9% | [3] 6.8% | [4] 3.15% | [5] -5.4% | [6] 10.5%
